{"source": "PubChem BioAssay (EPA / NIEHS)", "key": {"[1]": {"assay": "CCTE_Mundy_HCI_iCellGluta_NOG_NeuronCount: CCTE's Neurite Outgrowth Assay in iCellGluta cells for Neuron Count, Mundy Lab (AID 2284340; active means hit-call score of the fitted dose curve at least 0.9, where 1 is the maximum;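 further: cells fixed about 48 h after compound addition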)", "outline": "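Neuron count read by automated high-content imaging of Hoechst 33342 and betaIII-tubulin/Alexa Fluor-488 labelling in human iPSC glutamatergic neurons. Activity fitted relative to DMSO.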"}, "[2]": {"assay": "CCTE_Mundy_HCI_iCellGluta_NOG_NeuriteCount: CCTE's Neurite Outgrowth Assay in iCellGluta cells for Neurite Count, Mundy Lab (AID 2284342; active means hit-call score of the fitted dose curve at least 0.9, where 1 is the maximum;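 further: chemical exposure about 48 hours starting 2 hours after plating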)"}, "[3]": {"assay": "Tanguay_ZF_120hpf_MO24: Oregon State University Tanguay Lab 24 Hour Post-fertilization zebrafish Assay for Mortality (AID 2284389)", "outline": "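Dechorionated wild-type zebrafish embryos, 1 per well, statically exposed from 6 hpf at 28C, 0.64% DMSO final. Mortality scored as binary present/absent at 24 hpf by brightfield microscopy, relative to DMSO.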"}, "[4]": {"assay": "Tanguay_ZF_120hpf_DP24: Oregon State University Tanguay Lab 24 Hour Post-fertilization zebrafish Assay for Delayed Development (AID 2284390)", "outline": "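Dechorionated 5D wild-type zebrafish embryos exposed statically from 6 hpf, one per well, 0.64% DMSO final, 28 C, sealed and dark. Developmental progression scored at 24 hpf by brightfield as binary present/absent; dead embryos excluded.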"}, "[5]": {"assay": "Tanguay_ZF_120hpf_CRAN: Oregon State University Tanguay Lab 120 Hour Post-fertilization zebrafish Assay for Craniofacial Malformation (AID 2284397)", "outline": "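Dechorionated Tropical 5D wild-type zebrafish embryos, one per well, were statically exposed from 6 to 120 hpf at 28C in 0.64% DMSO, with 5uM trimethyltin chloride as positive control. Craniofacial malformation was scored present/absent by brightfield microscopy, relative to DMSO.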"}, "[6]": {"assay": "Tanguay_ZF_120hpf_AXIS: Oregon State University Tanguay Lab 120 Hour Post-fertilization zebrafish Assay for Axial Malformation (AID 2284398)", "outline": "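Dechorionated 5D wild-type zebrafish embryos exposed statically, one per well, from 6 to 120 hpf at 28C, 0.64% DMSO. Axial malformation scored as present/absent by brightfield microscopy at 120 hpf; dead embryos not scored.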"}, "[7]": {"assay": "Tanguay_ZF_120hpf_MORT: Oregon State University Tanguay Lab 120 Hour Post-fertilization zebrafish Assay for Mortality (AID 2284399)", "outline": "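Dechorionated wild-type Tropical 5D zebrafish embryos, one per well from 6 hpf, static exposure to 120 hpf at 28C in sealed dark plates, 0.64% DMSO final. Mortality scored as binary by brightfield at 24 and 120 hpf.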"}, "[8]": {"assay": "Tanguay_ZF_120hpf_EDEM: Oregon State University Tanguay Lab 120 Hour Post-fertilization zebrafish Assay for Edema Malformation (AID 2284400)", "outline": "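Dechorionated Tropical 5D wild-type embryos, one per well, statically exposed from 6 to 120 hpf at 28C in 0.64% DMSO. Edema scored present/absent by brightfield microscopy at 120 hpf; dead embryos not scored; fit versus DMSO.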"}, "[9]": {"assay": "Tanguay_ZF_120hpf_MUSC: Oregon State University Tanguay Lab 120 Hour Post-fertilization zebrafish Assay for Muscle Malformation (AID 2284401)", "outline": "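Dechorionated Tropical 5D wild-type zebrafish embryos exposed statically from 6 to 120 hpf at 28C, one per well, in 0.64% DMSO. Muscle malformation scored present/absent by brightfield microscopy at 120 hpf, fitted against DMSO.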"}, "[10]": {"assay": "Tanguay_ZF_120hpf_BRN: Oregon State University Tanguay Lab 120 Hour Post-fertilization zebrafish Assay for Brain Region Malformation (AID 2284402)", "outline": "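Dechorionated wild-type Tropical 5D zebrafish embryos exposed statically from 6 to 120 hpf at 28C, one per well, 0.64% DMSO final. Brain malformation scored at 120 hpf by brightfield as present/absent; dead embryos not scored.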"}, "[11]": {"assay": "Tanguay_ZF_120hpf_TCHR: Oregon State University Tanguay Lab 120 Hour Post-fertilization zebrafish Assay for Touch Responsive (AID 2284403)", "outline": "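Dechorionated Tropical 5D wild-type zebrafish embryos, one per well from 6 hpf, were statically exposed to 120 hpf at 28 °C (0.64% DMSO). Touch response was scored present/absent at 120 hpf and not scored in dead larvae.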"}, "[12]": {"assay": "Tanguay_ZF_120hpf_ANY: Oregon State University Tanguay Lab 120 Hour Post-fertilization zebrafish Assay for Any Mortality and Malformation (AID 2284404)", "outline": "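Dechorionated Tropical 5D wild-type embryos, one per well from 6 hpf, static exposure in sealed, dark plates at 28C until 120 hpf, 0.64% DMSO final. Brightfield scoring of mortality and malformations as binary presence/absence, pooling 13 morphology endpoints.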"}, "[13]": {"assay": "CCTE_Padilla_ZF_Score.Craniofacial: CCTE's 144 Hour Post-fertilization zebrafish Assay Score for Craniofacial Malformation, Padilla Lab (AID 2284405)", "outline": "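Wild-type zebrafish embryos (with chorions), one per well in 10% Hanks', were dosed at 6–8 hpf in sealed plates and kept at 26C. They were rinsed at 5 dpf. At 6 dpf two blinded assessors scored craniofacial malformations by brightfield stereomicroscopy.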"}, "[14]": {"assay": "IUF_NPC1_cytotoxicity_72hr: Cytotoxicity Assessment at 72 hours in the Leibniz Research Institute for Environmental Medicine (IUF) Neural Progenitor Cell Proliferation Assay (NPC1) (AID 2284332; active means hit-call score of the fitted dose curve at least 0.9, where 1 is the maximum;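 further: rising LDH signal means more cytotoxicity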)", "outline": "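Human fetal neural progenitor spheres (0.3 mm) in EGF/FGF proliferation medium, 37C, exposed 72 h without renewal. LDH release in supernatant read by resorufin fluorescence; gain of signal scored relative to dynamic range.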"}, "SERPINA7 (gene 6906)": {"tested_on": "SERPINA7 (gene 6906)", "assay": "CCTE_GLTED_hTBG: CCTE's human Thyroxine-binding Globulin (TBG) Inhibition Assay, Great Lakes Toxicology and Ecology Division (GLTED) Lab (AID 2284343; active means hit-call score of the fitted dose curve at least 0.9, where 1 is the maximum;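 further: active chemicals lower fluorescence versus DMSO baseline by displacing probe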)", "outline": "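Human TBG incubated 2 h with test chemical; displacement of ANSA probe read by fluorescence, 380 nm excitation/475 nm emission. Loss of signal relative to DMSO.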"}}, "note": "“And” between values parts separate entries of the source, which are not always exact repeats. Equal entries are not always repeated. Results filed as inconclusive are left out. Some compounds were tested as several samples or in several runs, with calls that do not always agree. The source made the active and inactive calls. How the source made its calls, unless noted: active means hit-call score of the fitted dose curve at least 0.9, where 1 is the maximum; inactive means score below 0.9."}
{"smiles": "O=C(O)C(F)(F)C(F)(F)C(F)(F)C(F)(F)C(F)(F)C(F)(F)C(F)(F)C(F)(F)C(F)(F)F", "values": [{"measurement": "outcome", "setting": "[1]", "result": "inactive"}, {"measurement": "outcome", "setting": "[2]", "result": "inactive"}, {"measurement": "outcome", "setting": "[3]", "result": "inactive"}, {"measurement": "outcome", "setting": "[4]", "result": "inactive"}, {"measurement": "AC50", "setting": "[5]", "result": "19.5 µM (active)"}, {"measurement": "outcome", "setting": "[6]", "result": "inactive"}, {"measurement": "outcome", "setting": "[7]", "result": "inactive"}, {"measurement": "outcome", "setting": "[8]", "result": "inactive"}, {"measurement": "outcome", "setting": "[9]", "result": "inactive"}, {"measurement": "outcome", "setting": "[10]", "result": "inactive"}, {"measurement": "outcome", "setting": "[11]", "result": "inactive"}, {"measurement": "AC50", "setting": "[12]", "result": "8.9 µM (active)"}, {"measurement": "outcome", "setting": "[13]", "result": "inactive"}]}
{"smiles": "O=C(O)C(F)(F)C(F)(F)C(F)(F)C(F)(F)C(F)(F)F", "values": [{"measurement": "outcome", "setting": "[3]", "result": "inactive"}, {"measurement": "outcome", "setting": "[4]", "result": "inactive"}, {"measurement": "outcome", "setting": "[5]", "result": "inactive"}, {"measurement": "outcome", "setting": "[6]", "result": "inactive"}, {"measurement": "outcome", "setting": "[7]", "result": "inactive"}, {"measurement": "outcome", "setting": "[8]", "result": "inactive"}, {"measurement": "outcome", "setting": "[9]", "result": "inactive"}, {"measurement": "outcome", "setting": "[10]", "result": "inactive"}, {"measurement": "outcome", "setting": "[11]", "result": "inactive"}, {"measurement": "outcome", "setting": "[12]", "result": "inactive"}, {"measurement": "outcome", "setting": "[13]", "result": "inactive"}]}
{"smiles": "O=S(=O)(O)C(F)(F)C(F)(F)C(F)(F)C(F)(F)F", "values": [{"measurement": "outcome", "setting": "[14]", "result": "inactive"}, {"measurement": "outcome", "setting": "[1]", "result": "inactive"}, {"measurement": "outcome", "setting": "[2]", "result": "inactive"}, {"measurement": "outcome", "setting": "SERPINA7 (gene 6906)", "result": "inactive"}, {"measurement": "outcome", "setting": "[3]", "result": "inactive"}, {"measurement": "outcome", "setting": "[4]", "result": "inactive"}, {"measurement": "outcome", "setting": "[5]", "result": "inactive"}, {"measurement": "outcome", "setting": "[6]", "result": "inactive"}, {"measurement": "outcome", "setting": "[7]", "result": "inactive"}, {"measurement": "outcome", "setting": "[8]", "result": "inactive"}, {"measurement": "outcome", "setting": "[9]", "result": "inactive"}, {"measurement": "outcome", "setting": "[10]", "result": "inactive"}, {"measurement": "outcome", "setting": "[11]", "result": "inactive"}, {"measurement": "outcome", "setting": "[12]", "result": "inactive"}, {"measurement": "outcome", "setting": "[13]", "result": "inactive"}]}
{"smiles": "CCOC(=O)C(O)(c1ccc(Cl)cc1)c1ccc(Cl)cc1", "values": [{"measurement": "AC50", "setting": "SERPINA7 (gene 6906)", "result": "7.32 µM (active)"}]}
{"smiles": "O=S(=O)(O)C(F)(F)C(F)(F)C(F)(F)C(F)(F)C(F)(F)C(F)(F)F", "values": [{"measurement": "outcome", "setting": "[14]", "result": "inactive"}, {"measurement": "outcome", "setting": "[1]", "result": "inactive"}, {"measurement": "outcome", "setting": "[2]", "result": "inactive"}, {"measurement": "outcome", "setting": "[3]", "result": "inactive"}, {"measurement": "outcome", "setting": "[4]", "result": "inactive"}, {"measurement": "AC50", "setting": "[5]", "result": "85.1 µM (active)"}, {"measurement": "outcome", "setting": "[5]", "result": "inactive"}, {"measurement": "AC50", "setting": "[6]", "result": "84.8 µM (active)"}, {"measurement": "outcome", "setting": "[6]", "result": "inactive"}, {"measurement": "outcome", "setting": "[7]", "result": "inactive"}, {"measurement": "AC50", "setting": "[8]", "result": "85.1 µM (active)"}, {"measurement": "outcome", "setting": "[8]", "result": "inactive"}, {"measurement": "AC50", "setting": "[9]", "result": "84.8 µM (active)"}, {"measurement": "outcome", "setting": "[9]", "result": "inactive"}, {"measurement": "AC50", "setting": "[10]", "result": "81.8 µM (active)"}, {"measurement": "outcome", "setting": "[10]", "result": "inactive"}, {"measurement": "AC50", "setting": "[11]", "result": "84.8 µM (active)"}, {"measurement": "outcome", "setting": "[11]", "result": "inactive"}, {"measurement": "AC50", "setting": "[12]", "result": "85.1 µM (active) and 71.3 µM (active)"}, {"measurement": "AC50", "setting": "[13]", "result": "81.3 µM (active)"}, {"measurement": "outcome", "setting": "[13]", "result": "inactive"}]}
{"smiles": "CCCCCCCCCc1ccc(O)cc1", "values": [{"measurement": "AC50", "setting": "SERPINA7 (gene 6906)", "result": "5.76 µM (active)"}]}
{"smiles": "CCCCCCOC(=O)c1ccccc1C(=O)OCCCCCC", "values": [{"measurement": "AC50", "setting": "SERPINA7 (gene 6906)", "result": "5.7 µM (active)"}]}
